The results in this text go back to patent publication US20130210151, “ENDONUCLEASE FOR GENOME EDITING” (University of Western Ontario, published 2013).

The experiment addresses TevN201-ZFE-6xHis (I-TevI 1-201 fused to ryA zinc finger) (synthetic (bacteriophage T4 I-TevI …)). Description: cleavage_in_vitro; 10 mM MgCl2, 100 mM NaCl, pH 8.0, 37 C. As to conditions: tags: C-terminal 6xHis; dsDNA, one strand shown. The protocol: Single time-point cleavage assays to determine the EC_{0.5max} of N201 Tev-ZFE were performed in buffer containing 20 mM Tris-HCl pH 8.0, 100 mM NaCl, 10 mM MgCl₂, 5% glycerol, 1 mM DTI and 10 nM pTZHS1.33. Reactions were incubated for 3 minutes at 37° C., stopped with 5 μl stop solution (100 mM EDTA, 40% glycerol, and bromophenol blue), and electrophoresed on a 1% agarose gel prior to staining with ethiduium bromide and analysis on an AlphaImager™3400 (Alpha Innotech). The EC_{0.5max} was determined by fitting the data to the equation
Cleavage assays were performed with wild type and mutant substrates and increasing concentrations of TevN201-ZFE to determine the amount of protein required for half-maximal cleavage (EC_{0.5max}). […] The greater substrate discrimination observed in the genetic assay likely reflects lower in vivo protein concentrations than those used for in vitro cleavage assays. […] Although the BmoN221-ZFE substrate specificity was not tested extensively, it was shown that the chimeric endonuclease cleaved the Bmo-ryA substrate plasmid, but not the target-less control plasmid.
For “CTAGAAAACACTCAGTAGATGTTTTCTTGGGTCTACCGTCCCACGCCGCATG”, the binding signal is ~60 fold higher EC0.5max vs TZ1.33. Next, “CTAGACAACACTCAGTAGATGTTTTCTTGGGTCTACCGTCCCACGCCGCATG”: ~4.7 fold higher EC0.5max vs TZ1.33.
